Consider 20 compounds from PubChem BioAssay (EPA / NIEHS).

Calls of active or inactive are those of the source. How the source made its calls: active means hit-call score of the fitted dose curve at least 0.9, where 1 is the maximum; inactive means score below 0.9.

Read-out in the experiment: Heat shock 70 kDa protein 1 (HSPA1A), gene 3303
In words: LTEA_HepaRG_HSPA1A: Life Technologies and Expression Analysis (LTEA) Assay for Heat shock 70 kDa protein 1 (HSPA1A) using HepaRG (AID 2283502). The settings on record: mRNA level, 48 h; actives raise or lower the signal. The method in brief:
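HSPA1A induction in human HepaRG liver cells is measured after 48 h of chemical treatment (100 uM maximum, 0.5% DMSO vehicle). Expression comes from qRT-PCR normalized to endogenous controls.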
Take `CC(C)OC(=O)C(C)(C)Oc1ccc(C(=O)c2ccc(Cl)cc2)cc1`: the compound was called inactive. `CCCC[C@H]1CN(CC2CCOCC2)C(=O)OC12CCN(C1(C)CCN(C(=O)c3c(C)ncnc3C)CC1)CC2`: the compound was classed as inactive.

Turning to `CCCCCCCCCCCCCCOS(=O)(=O)O`, the compound was called inactive. Broadly, the AC50 is the concentration at which the activity in the assay is half-maximal. As to `OCC(CO)n1cnc(-c2ccc(F)cc2)c1-c1ccnc(Oc2ccccc2)n1`, the AC50 is 37 µM (active). On to `CC(C)(O)c1ccc(CNC(=O)c2cccnc2Oc2ccc(F)cc2)cc1`, for which the outcome was inactive.

As to `Cc1cc(SC2=C(O)C[C@@](CCc3ccc(N)cc3)(C(C)C)OC2=O)c(C(C)(C)C)cc1CO`, the compound was called inactive. For the compound `N[C@@H](Cc1c[nH]c2ccccc12)C(=O)O`, the result was inactive. As for `CC(C)c1cccc(C(C)C)c1`, the outcome was inactive. Consider `CC(=O)S[C@H](C(=O)N[C@H]1Cc2ccccc2[C@H]2CCC[C@@H](C(=O)O)N2C1=O)C(C)C`, for which the compound was called inactive. `COc1ccc(C(=O)Nc2nc3ccccc3c(NCc3ccccc3)c2C#N)cc1`: the result was inactive. The same measure, in the same setting: under `O=C(Oc1ccccc1)c1cccc(C(=O)Oc2ccccc2)c1` stands “inactive”; under `CN(C)C(=O)NC1(c2ccccc2)CCN(CC[C@@]2(c3ccc(F)c(F)c3)CN(C(=O)c3ccccc3)CCO2)CC1`, “inactive”; under `CC(C)c1cccc(C(C)C)c1NC(=O)NS(=O)(=O)c1cc(C(C)(C)O)co1`, “inactive”. In the case of `O=C1c2c(O)cccc2Cc2cccc(O)c21`, the outcome was inactive. Take `O=[Si]=O`: the outcome was inactive. In the case of `CC(N)=O`, the call was inactive. In the case of `CC(C)(C)c1ccccc1`, the call was inactive. For the compound `Cc1ccc(C(C)(C)C)c(O)c1`, the call was inactive. For the compound `c1ccc2occc2c1`, the outcome was inactive.

Consider `COC(=O)CCC(=O)OC`, for which the outcome was inactive.
